# Source: PubChem BioAssay
# FLuc inh = Photinus pyralis luciferase inhibition; purified P. pyralis luciferase, luminescence, biochemical; Potency, µM (doses to about 115 µM), most hits filed as inhibitors; 2.5% of 76,000 active; AID 1347043; further: nearly all actives have a fitted effect of over 65% in size
#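 Purified 10nM P. pyralis luciferase with 10uM D-luciferin and 10uM ATP in 50mM Tris acetate pH 7.5, 10mM Mg acetate, 0.01% Tween-20, 0.05% BSA. qHTS titration; luminescence read by CCD imager.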
# HEK293 tox = kills HEK 293 cells | AID 1345083 | 6.6% of 94,000 active | Potency, µM (series often up to 115 µM), inactives show at the highest dose activity change, negative = cytotoxicity, actives largely listed as inhibitors | HEK 293 viability, ATP luminescence (CellTiter-Glo), 48-72 h; further: nearly all actives have a fitted effect of over 60% in size
#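 Read-out: CellTiter-Glo ATP luminescence. Cells: HEK 293, 250 cells/well. Exposure: 48 or 72 hr, 37 degree Celsius.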
# 3T3 cytotox = NIH 3T3 cell cytotoxicity; NIH 3T3 viability, CellTiter-Glo ATP luminescence, 48-72 h; Potency, µM (titrated, usually from 96.7 µM), without a hit: at the top dose activity change, negative = cytotoxicity, usual class: inhibitors; 4.3% of 94,000 active; further: nearly all actives have a fitted effect of over 55% in size
#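 ATP-dependent luminescence (CellTiter-Glo) served as the viability signal for NIH 3T3 cells treated with compound for 48 or 72 hr at 37 °C.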
# NPR1 antag = human Npr1 receptor antagonism; Potency, µM (top dose mostly 46.3 µM), for the others: top-dose activity change, negative = inhibition, hits mostly inhibitors; HEK293 hNpr1 GloSensor cGMP, ANP-stimulated luminescence; AID 1347048; 1.6% of 76,000 active; calls by dose curve; further: nearly all actives have a fitted effect of over 60% in size
# Target sequence (P16066 whole entry, looked up): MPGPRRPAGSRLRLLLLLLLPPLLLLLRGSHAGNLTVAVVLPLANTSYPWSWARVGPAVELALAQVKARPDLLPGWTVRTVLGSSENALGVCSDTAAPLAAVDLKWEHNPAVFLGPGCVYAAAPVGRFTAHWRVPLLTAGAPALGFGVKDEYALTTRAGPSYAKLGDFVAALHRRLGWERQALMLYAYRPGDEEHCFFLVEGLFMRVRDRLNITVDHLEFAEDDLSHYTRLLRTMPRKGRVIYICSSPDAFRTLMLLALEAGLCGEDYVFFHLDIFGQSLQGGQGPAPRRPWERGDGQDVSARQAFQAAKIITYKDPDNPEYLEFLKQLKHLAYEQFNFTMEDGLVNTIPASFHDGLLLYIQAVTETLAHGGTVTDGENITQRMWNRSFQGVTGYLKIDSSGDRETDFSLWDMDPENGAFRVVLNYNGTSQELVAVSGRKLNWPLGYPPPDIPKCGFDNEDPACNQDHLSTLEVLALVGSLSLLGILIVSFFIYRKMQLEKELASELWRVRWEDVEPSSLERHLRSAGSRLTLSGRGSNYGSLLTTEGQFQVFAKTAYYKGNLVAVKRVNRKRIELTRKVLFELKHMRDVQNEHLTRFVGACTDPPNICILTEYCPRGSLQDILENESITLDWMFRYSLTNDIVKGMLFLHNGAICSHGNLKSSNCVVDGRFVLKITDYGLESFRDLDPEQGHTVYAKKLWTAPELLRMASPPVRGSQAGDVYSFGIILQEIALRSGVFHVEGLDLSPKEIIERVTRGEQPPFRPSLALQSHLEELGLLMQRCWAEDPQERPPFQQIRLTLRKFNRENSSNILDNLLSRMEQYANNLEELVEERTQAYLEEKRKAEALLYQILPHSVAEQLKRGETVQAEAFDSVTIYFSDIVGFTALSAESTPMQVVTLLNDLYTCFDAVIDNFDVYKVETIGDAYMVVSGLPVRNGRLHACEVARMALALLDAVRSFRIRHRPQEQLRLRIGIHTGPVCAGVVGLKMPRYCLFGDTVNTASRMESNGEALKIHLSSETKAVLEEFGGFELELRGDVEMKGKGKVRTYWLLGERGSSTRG
#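 Compound pre-incubated 30 min at room temperature on GloSensor-loaded HEK293 cells stably carrying hNpr1 and the pGS-40F cGMP biosensor. Stimulation uses hNppA at 0.1 nM final; luminescence is taken at baseline and 20 min post-agonist.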
# Numbers without * were called inactive; i = inactive; ? = inconclusive; . = no result shown; [ ] = another dose, or the depositor's remark. Compounds with a hit are over-represented: about 11% of the library has one in this group of screens. Unless noted, the call rests on the fitted dose curve; in most records, active means well fitted curve in the direction sought with a large enough effect; inconclusive means small, poorly fitted or top-dose-only effect, or another doubt; inactive means no such curve, though single readings can be large; an effect the other way counts as inactive or inconclusive. On the % scale 0 is the no-effect control and ±100 the full control effect; potency means the concentration at half of the fitted maximal effect.
SMILES,FLuc inh,HEK293 tox,3T3 cytotox,NPR1 antag
CC1(c2ccccc2)N(Cc2ccc(O)cc2)C(=O)OC12CCN(Cc1cccnc1)CC2 (stereo not drawn),i,-12%,?,-14%
O=C(NCCNC(=O)C1CCCC1)c1cccc(-c2ccsc2)c1,.,79µM*,?,.
O=C1NCCCCCN(C(=O)CC2CCCC2)[C@@H]2C[C@@H](C(=O)N3CCc4ccccc4C3)C[C@H]12,i,32µM*,?,-11%
CC(C)(C)NC(=O)N1CCCN(S(=O)(=O)c2ccccc2)CCC(=O)NCC1,i,-14%,?,4%
Cc1cccc(N(C)C(=O)Cn2c(-c3cccc(Cl)c3)nc(C)c(CCO)c2=O)c1,i,35µM*,?,-9%
COc1ccc(C(=O)N2CCC(Cc3nc(-c4cccnc4)n[nH]3)C2)cc1F (stereo not drawn),i,2%,-12%,-5%
Cn1c2c(c3ccccc31)CN(C(=O)Nc1ccccc1)CC2,i,-10%,?,-17%
COc1ccc(F)cc1-c1ccc(CN2CCCCC2C(=O)NCCc2ccc(Cl)cc2)cc1 (stereo not drawn),.,32µM*,?,.
Cc1ccc(-c2nnc3ccc(NCc4cccs4)nn23)nc1,i,100µM*,?,-12%[70.6 µM]
O=C1NC(=NC2CCCCC2)C2(CCN(CC3CCCCC3)C2)N1c1cc(F)cc(F)c1 (stereo not drawn),.,32µM*,32µM*,.
COc1ccc(-c2nc(C3CC3)nc3c2CN(C(=O)c2ccccc2F)CC3)cc1,.,-10%,28µM*,.
O=[S+]1([O-])CCN(Cc2ccc(-c3cnc4c(OCc5ccccc5)nccn34)cc2)CC1,?,35µM*,22µM*,11µM*
Cc1cccc(C(C)(C)C)c1NC(=O)N1CCOC(C(F)(F)F)C1 (stereo not drawn),i,?,?,-2%
Cc1ccsc1C(=O)N1CCC2(CC1)CC(N(Cc1ccccc1)C1CC1)CCO2 (stereo not drawn),i,40µM*,?,-26%
O=C(Nc1ccc(Cl)cc1Cl)N1CCc2[nH]c3ccc(F)cc3c2C1,i,?,?,-17%
COc1ccc(-c2nc(C(C)C)nc3c2CCN(C(=O)c2ccc(C(F)(F)F)cc2)CC3)cc1,i,32µM*,28µM*,-15%
Cc1cccc(N2CCN(C(=O)c3ccc4c(c3)N(C)C3CCCCCN3C4=O)CC2)c1 (stereo not drawn),i,40µM*,?,-7%
CCOCC(=O)N1CCN(c2nnnn2-c2ccccc2)CC(O)C1 (stereo not drawn),i,0%,i,0%
Cc1nn(C)c2nc(NCCCOC3CCCC3)sc12,35µM*,32µM*,?,?
CNC(=O)CCn1ncc2cc(OCc3ccccc3-c3c(F)cccc3OC)ccc21,i,?,?,4%[70.6 µM]
O=C(Nc1ccc2c(c1)CN(Cc1ccccc1F)C(=O)CO2)c1ccc(Cl)cc1,?,40µM*,?,-26%
Cc1cc(S(=O)(=O)N2CCC(Oc3ccc(C(N)=O)cn3)CC2)ccc1Cl,i,?,?,?
OCC1(Cc2cccc(Cl)c2)CCCN(Cc2nc(-c3ccc(F)cc3)cs2)C1 (stereo not drawn),i,79µM*,?,-23%
COc1ccc2ccc(OCc3nc(C(=O)NC(C)c4n[nH]c(C)n4)co3)cc2c1 (stereo not drawn),?,45µM*,-28%,11µM*
CCN1CCC2(CC1)Cc1ccccc1CN(S(=O)(=O)c1ccccc1)C2,.,-24%,32µM*,.
SMILES,FLuc inh,HEK293 tox,3T3 cytotox,NPR1 antag
COc1ccc(-c2noc(Nc3cc(OC)cc(OC)c3)n2)cc1,?,?,?,-17%
COc1ccccc1Nc1ccnc(N2CCCC(C(=O)NCC3CC3)C2)n1 (stereo not drawn),.,?,35µM*,.
Cc1cc(C)cc(-c2ccc(CN3CCCC(NC(=O)c4cccc(Cl)c4)C3)cc2)c1 (stereo not drawn),.,40µM*,?,.
O=C(c1ccc(Cl)cc1)N1CCCN(c2ccc3nnc(-c4ccccc4)n3n2)CC1,.,-13%,?,.
CCN1c2cc(C(=O)Nc3ccc(OC)c(F)c3)ccc2C(=O)N2CCCCCC21 (stereo not drawn),i,?,?,-19%
Cc1ccc(CN(C)C(=O)c2coc(COc3ccc(F)cc3Cl)n2)cc1,i,?,?,3%
CC(=O)NC1(C)CCCN(Cc2cccc(-c3ccccc3)c2)C1 (stereo not drawn),i,?,?,-2%[70.6 µM]
Cc1ccc(Nc2ccnc(N3CCCC3C(=O)NCC3CC3)n2)cc1 (stereo not drawn),.,35µM*,-8%,.
COc1ccc(NC(=O)N2CCc3c(c4ccccc4n3C)C2)cc1,?,?,?,-3%
CN1C[C@H](NC(=O)c2ccc(F)cc2)CCC[C@@H](C(=O)N(C)Cc2cccnc2)CC1=O,i,-9%,-16%,-2%
CC1(C(=O)NC2CCOCC2)CCc2cnc(Nc3ccccc3)nc21 (stereo not drawn),i,100µM*,?,0%[70.6 µM]
Cc1cc(=O)n(CC(=O)Nc2ccccc2C)c(N2CCN(c3ccccc3)CC2)n1,i,?,-18%,-3%
O=C(c1nc(-c2ccc(F)cc2)c2ccccn12)N1CCN(c2ncccn2)CC1,i,?,?,-3%
COCCCNC(=O)C(C)(C)Oc1nn(Cc2cccc(Cl)c2)c2ccccc12,i,?,?,?
c1cc(-c2nc3c(c(NCc4cn5c(n4)SCC5)n2)CCNCC3)ccn1,i,20µM*,?,0%
c1cc(-c2noc(C3CCOCC3)n2)ccc1OC1CNC1,?,-19%,-7%,7%
O=C1NC2(CCN(Cc3ccc(OC(F)(F)F)cc3)C2)Oc2ccccc21 (stereo not drawn),i,?,?,8%
Cc1ccccc1NC(=O)C1CC(=O)N(c2n[nH]c3cc(Br)ccc23)C1 (stereo not drawn),i,5%,i,3%
O=C(CCC1CCN(C(=O)[C@H]2C[C@@H]3C=C[C@H]2C3)CC1)N1CCC(Cc2ccccc2)CC1,i,45µM*,?,?
O=C(NCCNC(=O)c1ccc(-c2cncnc2)cc1)Nc1ccccc1F,.,4%,-14%,.
O=C([C@@H]1Cc2nc[nH]c2CN1Cc1ccc(C(F)(F)F)cc1)N1CCOCC1,i,-21%[172 µM],-28%[174 µM],3%[70.6 µM]
Cc1nn(C)c(C)c1CN(Cc1ccc2c(C)cc(=O)oc2c1)C1CC1,i,?,?,?
COCCNC(=O)C1CCCN1c1nccc(Nc2ccc(C)cc2)n1 (stereo not drawn),.,?,-31%,.
CC(=O)NC(CO)C(=O)N1CCc2onc(-c3cccc4ccccc34)c2C1 (stereo not drawn),i,-6%,-16%,1%
CCc1nnc([C@@H]2CC(F)(F)CN2C(=O)c2ccc3nc[nH]c3c2)o1,i,-1%,-7%,0%
COc1c(C)cccc1C(=O)N1CCC2(CCNCC2)CC1,i,-44%,-26%,?
O=c1cc(N2CCOCC2)oc2c(-c3cccnc3)nccc12,i,-9%[172 µM],79µM*,6%[70.6 µM]
CCCn1nccc1C(=O)N1CCCC(CCc2cccc(C(F)(F)F)c2)C1 (stereo not drawn),i,25µM*,?,?
CNC(=O)c1cc(C2CC2)nc2c1c(C1CCCN1C(=O)NC1CCCC1)nn2C (stereo not drawn),.,-5%,-23%,.
